Screens from PubChem BioAssay.
Hits are enriched below; roughly 5.4% of the tested compounds scored in any of these assays.
HSF-1 act: HSF-1 activators, primary screen, NIH3T3-HGL cells, MG132 stress, luminescence, single point | NIH3T3-HGL HSF-1 luciferase reporter, 8 h; 100% = twice DMSO control signal | activation, % at 9 µM | 300,000 compounds, 1.7% hits;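 active = mean replicate activation of at least 50% with a set share of replicates each reaching 50%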
AHR act: AHR activators, primary screen, cell-based, luminescence, luciferase reporter, human; activation, % at 5 µM; Aryl hydrocarbon receptor (Homo sapiens), P35869; 320,000 compounds, 2.5% hits; AHR-responsive luciferase reporter cells; AID 2796, 2010; in the data active = activation above about 47%
DAX1 inh: DAX1 (NR0B1) inhibitors, primary screen, cell-based, HEK293, Gal4-DAX1, luciferase luminescence | HEK293 Gal4-DAX1 luciferase reporter | 340,000 compounds, 0.99% hits | inhibition, % at 6.75 µM | Nuclear receptor subfamily 0 group B member 1 (Homo sapiens), P51843;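 active = inhibition above the mean over all tested compounds plus 3 SD, cut at about 4.2% in these data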;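 note: inhibition shows as a rise in luminescence from relieved DAX1 repression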
Target sequence (P51843 207-470 limits assumed): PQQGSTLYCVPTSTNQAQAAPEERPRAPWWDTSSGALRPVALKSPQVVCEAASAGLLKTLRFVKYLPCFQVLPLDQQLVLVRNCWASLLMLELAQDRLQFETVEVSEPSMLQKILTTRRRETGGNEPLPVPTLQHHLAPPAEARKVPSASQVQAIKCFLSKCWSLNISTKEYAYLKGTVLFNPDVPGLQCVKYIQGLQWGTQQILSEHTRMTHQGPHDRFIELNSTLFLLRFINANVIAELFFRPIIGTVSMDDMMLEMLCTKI
HSF1 inh: HSF1 inhibitors in luciferase reporter cells, primary screen, cell-based, NIH3T3, luminescence. NIH3T3-HGL HSE-luciferase, MG132-induced, luminescence 8 h; hits give low values. activity change, negative = inhibition, % at 7.5 µM (by protocol). 300,000 compounds, 0.77% hits. AID 2098, 2009;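 active = more than half of replicate wells show activity change below -50%, luminescence cut by over half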;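 note: luciferase reports HSF-1 transcriptional activity via heat shock element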
GAA850 FXN act: FXN promoter activators, primary screen, cell-based, luciferase luminescence, HEK293 lucGAA850; HEK293 lucGAA850 FXN promoter luciferase reporter, 24 h; percent of 10 µM SAHA response; activation, % at 6 µM; 360,000 compounds, 0.56% hits; AID 540364, 2011;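 active = activation above the average of all compounds screened plus 3 SD, cutoff fixed separately per campaign, cut at about 7.5% in these data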
Of the large screens only hits and unclear results are named; the others gave an inactive call.

CCCn1c(SCC(=O)N2CCCC2=O)nc2ccccc2c1=O	none (no result: HSF-1 act, AHR act, HSF1 inh)
C=CCSc1nc(N)c(C(=O)Nc2ccccc2OC)cc1C(=O)Nc1ccccc1	AHR act 75
Cc1cc(NC(=O)CSc2nc3c(C)cccc3cc2C#N)no1	none
COc1ccc(CNC(=O)C(C)N2C(=O)COc3ccc(C)cc32)c(OC)c1 (centres undefined)	none
CN1N=C2c3ccccc3CCC2C1c1ccc(Cl)cc1 (centres undefined)	AHR act 66
CCOC(=O)c1c(C)nn(-c2ccc(NC(=O)/C=C/C(=O)O)cc2)c1C	none
CN(NC(=O)c1ccccc1Cl)c1ncc(C(F)(F)F)cc1Cl	none
COCCn1c(=O)[nH]c2cc(C(=O)N3CCN(c4ccccc4)CC3)ccc2c1=O	none
S=C(Nc1ccccc1)N1CCc2ccccc21	none
COc1ccc(CCN2C(=O)C3C4CC(C5C(C(=O)N/N=C\c6ccc(Cl)cc6)=NOC45)C3C2=O)cc1OC (centres undefined)	none
Cc1cc(/C=N/O)c(C)n1-c1ccc(Br)cc1	none
COc1cc(NS(=O)(=O)c2ccc3c(c2)C(C)(C)C(=O)N3C)cc(OC)c1	DAX1 inh 5.0
COC(=O)c1cc2ccsc2n1Cc1nc(-c2ccc(Cl)cc2)oc1C	HSF1 inh -79
COc1ccccc1OCC(=O)N/N=C/c1c(O)ccc2ccccc12	AHR act 51
O=C(/C=C/c1ccc(Br)cc1)NCCCn1ccnc1	none
CN1CCN(c2ccccc2NC(=O)c2cccc([N+](=O)[O-])c2)CC1	none
CCc1ccc(Nc2cnn(-c3nc4ccccc4s3)c(=O)c2Cl)cc1	AHR act 49.0
CCOCCn1c(COc2ccc(C)cc2)nc2ccccc21	HSF-1 act 76
CCOC(=O)C1CCN(S(=O)(=O)c2cccc3nonc23)CC1	none
C=CCNC(=S)Nc1cccc2[nH]ncc12	none
COc1ccc(C2C(C(C)=O)=C(O)C(=O)N2c2ccc(C)cc2)cc1 (centres undefined)	HSF-1 act 61, DAX1 inh 4.5
O=C(CSc1ncccn1)n1c2c(c3ccccc31)CCCC2	AHR act 70.0
CN=C1S/C(=C\c2cc(C)n(-c3ccccc3F)c2C)C(=O)N1C	HSF1 inh -82
CCN1C(=O)C(=Cc2cccc(OC)c2Oc2ccc([N+](=O)[O-])cc2[N+](=O)[O-])SC1=S	none
COc1ccc(-c2cn(-c3ccccc3)nc2CO)cc1	HSF1 inh -89
COc1ccc(C2OC(=O)C(C)(C)C(=O)C2(C)C)cc1OC (centres undefined)	none
O=C(Nc1nncs1)c1ccc2c(c1)OCO2	AHR act 65
O=C1/C(=C\c2ccco2)CCC/C1=C\c1ccco1	GAA850 FXN act 13
O=C(Nc1ccc(NC(=O)c2cccs2)cc1)c1ccccc1	none
COc1ccc(OC)c(C2CC(c3ccccc3)=NN2C(=S)Nc2ccccc2)c1 (centres undefined)	none
Cc1ccc(/C=C2\SC(N3CCCCC3)=NC2=O)cc1	AHR act 71
CCNC(=O)C1CCCN(C(=O)c2ccc(C(=O)OC)cc2)CC1 (centres undefined)	none (no result: HSF-1 act, AHR act, DAX1 inh, HSF1 inh)
OCCNc1nc(-c2ccccc2)nc2ccccc12	none
CCC(=O)Nc1c(C(=O)Nc2cccc(OC)c2)oc2ccccc12	AHR act 63
COC(=O)C(C)N(C(=O)c1ccc(C(=O)c2ccccc2)cc1)c1c(C)cccc1C (centres undefined)	HSF-1 act 65
COc1ccc(C2C(C(=O)NCCN(C)C)c3ccccc3C(=O)N2C)cc1OC (centres undefined)	DAX1 inh 4.6
Cc1ccc(SCc2ccc(C(=O)N3CCCC3)cc2)cc1	HSF-1 act 58
CC1=NNC(=O)/C1=C\c1cn(-c2ccccc2)nc1-c1ccc(F)cc1	HSF-1 act 146 (no result: AHR act)
CCC(CC)COC(=O)C1=C(C)NC(=O)NC1c1cc(OC)ccc1OC (centres undefined)	HSF-1 act 70
COc1ccc(S(=O)(=O)NCC2CCCN(Cc3cccnc3)C2)cc1 (centres undefined)	DAX1 inh 4.3
Cn1c(/C=C/c2ccccc2[N+](=O)[O-])nc2ccccc2c1=O	DAX1 inh 4.5 (no result: AHR act)
O=C(Nc1nc2cc3c(cc2s1)OCO3)C1CC1	AHR act 57
C[n+]1c(-c2ccc(C=NNC(=O)c3ccc(C(=O)NN=Cc4ccc(-c5cn6ccccc6[n+]5C)cc4)cc3)cc2)cn2ccccc21	none (no result: HSF-1 act, AHR act, HSF1 inh, GAA850 FXN act)
O=C(Cc1sc(Nc2ccccc2)nc1-c1ccccc1)NCc1ccccc1	HSF-1 act 60
COc1cccc(C(=O)Nc2ccc(-c3nnc(-c4ccco4)o3)cc2)c1	none
COc1ccc(CNS(=O)(=O)c2ccc3c(c2)C(C)(C)C(=O)N3C)cc1	none
CN(C)c1ccc(NC(=O)c2sc(SCC(=O)Nc3nccs3)nc2N)cc1	AHR act 78
COc1ccc(NC(=O)c2ccco2)cc1NC(=O)COc1ccccc1[N+](=O)[O-]	DAX1 inh 4.6
CCOC(=O)CSc1nc(-c2ccncc2)ccc1C#N	HSF-1 act 63.5
CCCN1CCc2c(sc(NC(=S)NC(=O)c3ccccc3)c2C#N)C1	DAX1 inh 4.8 (no result: HSF-1 act, HSF1 inh)
COc1ccc([C@@H]2[C@@H]3C(=O)N(C(C)(C)C)C(=O)[C@@H]3[C@]3(C)C(=O)N(c4cccc(C)c4)C(=O)N23)cc1	none
CC(=O)C1=C(O)C(=O)N(c2ccc(Br)cc2)C1c1ccc(Br)cc1 (centres undefined)	AHR act 49
COc1ccc2c(c1)CC/C(=C/c1ccncc1)C2=O	none
CN(C)S(=O)(=O)c1ccc(N2CCCC2)c(C(=O)NC2CCC(O)CC2)c1 (centres undefined)	none
COc1cccc(NC(=O)C(=O)N/N=C(\C)CC(=O)Nc2ccc(NC(C)=O)cc2)c1	none
Cc1[nH]c2ccccc2c1-c1csc(NC(=O)CSCCO)n1	AHR act 50, DAX1 inh 5.5
O=C(c1ccncc1)N1CCN(c2ccc(F)cc2)CC1	HSF1 inh -66
CC(C)NC1CCC(Nc2ccnc3cc(Cl)ccc23)CC1 (centres undefined)	none (no result: HSF-1 act, AHR act, HSF1 inh)
CCc1c(C)sc(NC(=S)N2CC(C)OC(C)C2)c1C(=O)OC (centres undefined)	none (no result: HSF-1 act, HSF1 inh)
Cc1nc(CNS(=O)(=O)c2ccc(Br)cc2)cs1	none
COc1ccc(NC(=S)N2CCc3ccccc32)cc1OC	AHR act 53
COc1ccccc1CNC(=O)c1cnc2sccn2c1=O	AHR act 53
Cc1csc(CNC(=O)C2CCC(=O)N(CCCc3ccccc3)C2)n1 (centres undefined)	none
